Compound activity: PubChem, National Center for Advancing Translational Sciences (NCATS)
Only a selection was taken, and hits are over-represented in it overall.
ALOX12 inh: inhibitors of human 12S-lipoxygenase ALOX12. P18054. purified 12hLO, xylenol orange hydroperoxide absorbance. Potency, µM (highest dose often 108 µM), for inactives: at the highest dose activity change, negative = inhibition, most hits filed as inhibitors. actives 1.1% (n = 580,000). AID 1671190; further: potency means the concentration at half of the fitted maximal effect
Target sequence (P18054 whole entry, looked up): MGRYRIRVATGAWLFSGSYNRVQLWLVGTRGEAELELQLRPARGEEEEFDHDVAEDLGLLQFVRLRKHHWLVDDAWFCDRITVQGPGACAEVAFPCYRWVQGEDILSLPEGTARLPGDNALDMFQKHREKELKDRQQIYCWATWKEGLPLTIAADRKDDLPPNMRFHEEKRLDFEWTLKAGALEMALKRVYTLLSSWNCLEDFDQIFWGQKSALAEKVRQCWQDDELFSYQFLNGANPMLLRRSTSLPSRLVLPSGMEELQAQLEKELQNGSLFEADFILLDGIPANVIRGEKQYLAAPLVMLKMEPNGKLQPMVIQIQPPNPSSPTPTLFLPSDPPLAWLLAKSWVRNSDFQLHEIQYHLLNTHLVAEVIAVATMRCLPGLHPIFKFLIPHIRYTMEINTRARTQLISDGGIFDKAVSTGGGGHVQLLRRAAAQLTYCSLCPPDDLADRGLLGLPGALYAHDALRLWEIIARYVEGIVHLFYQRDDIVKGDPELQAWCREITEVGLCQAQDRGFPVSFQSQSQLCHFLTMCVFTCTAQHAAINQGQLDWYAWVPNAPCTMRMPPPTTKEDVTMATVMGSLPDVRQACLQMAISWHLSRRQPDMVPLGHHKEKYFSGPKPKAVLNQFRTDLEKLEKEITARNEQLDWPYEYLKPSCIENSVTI
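Purified human 12hLO at 150 nM in 25 mM Hepes, 0.01% Triton X-100, pH 7.0, preincubated 15 min at room temperature with compound. Reaction started with 40 uM arachidonic acid, 30 min at room temperature. Hydroperoxide measured by Fe-xylenol orange, 573/405 nm absorbance ratio.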
TDP1 cell noCPT: qHTS for Inhibitors of human tyrosyl-DNA phosphodiesterase 1 (TDP1): qHTS in cells in absence of CPT | actives 15% (n = 420,000) | Potency, µM (titrated, usually from 46.2 µM), for the others: at the highest dose activity change, negative = growth inhibition, usual class: inhibitors | DT40 Tdp1-/- hTDP1 cells, no CPT, ATP luminescence, 48 h; further: potency means the concentration at half of the fitted maximal effect; nearly all actives have a fitted effect of over 55% in size
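Growth kinetics read by CellTiter-Glo luminescence after ≥48 hr at 37 °C. Cells: DT40 Tdp1-/- stably carrying human TDP1, 400 per well, compound exposure in the absence of CPT (DMSO vehicle).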
IL1B secr inh: inhibitors of inflammasome signaling (IL-1 beta secretion); THP-1 LPS/ATP IL-1B secretion, AlphaLISA, 16 h; hits give low values; activity change, % at 57.5 µM; actives 4.7% (n = 360,000); AID 743279; in the data active means activity change below about -50%; inconclusive means mostly about -30% to -49%
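Secreted IL-1B measured by AlphaLISA bead assay after 16 h compound exposure of THP-1 cells; compounds (final up to 57.5 uM) added 1 h before LPS (250 ng/mL) and ATP (1.25 mM) stimulation; lower signal means less secretion.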
HT1080-NT tox: kills 2HG-producing HT-1080-NT fibrosarcoma cells | HT-1080-NT fibrosarcoma viability, CellTiter-Glo ATP luminescence, 48 h | Potency, µM (top dose mostly 46.1 µM), without a hit: at the top dose activity, negative = less viability, hits mostly cytotoxic | actives 1.6% (n = 360,000) | AID 686970;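 further: NT is the 2HG producing partner of a matched IDH1 knockdown line; potency means the concentration at half of the fitted maximal effect; 0% = DMSO-treated cells and -100% = media-only wells without cells; nearly all actives have a fitted effect of over 55% in size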
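HT-1080-NT; 750 cells/well; 5% FBS RPMI; 48 h compound, 37 degrees C; CellTiter-Glo luminescence; curve fitting and curve-class assignment.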
HT1080 IDH1KD tx: kills HT-1080 cells with IDH1 knockdown. HT-1080 IDH1 knockdown viability, ATP luminescence, 48 h. Potency, µM (highest dose often 46.1 µM), for inactives: at the top dose activity, negative = toxicity, usual class: cytotoxic. AID 686971. actives 2% (n = 360,000);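 further: potency means the concentration at half of the fitted maximal effect; 0% = DMSO wells and -100% = cell-free medium wells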
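Using the IDH1-knockdown HT-1080 line run in the same batch and compound series as the NT line, viability after 48 h at 37 °C was determined by CellTiter-Glo luminescence and expressed as % activity.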
DT40 TDP1 CPT: growth inhibition of DT40 Tdp1-/-;hTDP1 cells with camptothecin (screen for TDP1 inhibitors); chicken DT40 Tdp1-/-;hTDP1 cells + 20 nM CPT, ATP luminescence, 48 h; Potency, µM (doses to about 46.2 µM), for the others: at the top dose activity change, negative = growth inhibition, most hits filed as inhibitors; actives 12% (n = 420,000); AID 686979; further: potency means the concentration at half of the fitted maximal effect; nearly all actives have a fitted effect of over 55% in size
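Chicken DT40 Tdp1-/- cells complemented with human TDP1, 400 cells/well, exposed to compounds plus 20 nM camptothecin for at least 48 h at 37 C; viability read as ATP content by CellTiter-Glo luminescence.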
Numbers without * were called inactive; i = inactive; ? = inconclusive; · = no result given; [ ] = dose if it differs, or a comment. Unless noted, the call rests on the fitted dose curve; in most records, active means well fitted curve in the direction sought with a large enough effect; inconclusive means small, poorly fitted or top-dose-only effect, or another doubt; inactive means no such curve, though single readings can be large; an effect the other way counts as inactive or inconclusive. Unless noted, on the % scale 0 is the no-effect control and ±100 the full control effect.

SMILES	ALOX12 inh	TDP1 cell noCPT	IL1B secr inh	HT1080-NT tox	HT1080 IDH1KD tx	DT40 TDP1 CPT
O=c1cc(CSc2nnnn2-c2ccccc2)[nH]n1-c1ccc(F)cc1	18µM*	·	·	·	·	·
O=C(N/N=C/c1ccccc1Br)c1cccc(S(=O)(=O)N2CCOCC2)c1	8%	-3%	27	-3%[9.24 µM]	3%	-4%
CSCC[C@H](C=O)NC(=O)[C@H](CC(C)C)NC(=O)[C@H](CC(C)C)NC(C)=O	0%	15µM*	·	·	·	19µM*
NS(=O)(=O)c1ccc(NC(=O)COC(=O)c2cn(-c3ccccc3)nc2-c2ccc(F)cc2)cc1	9%	?	-2	-22%	?	?
CCCCCCc1ccc(/C(C)=C/C(=O)O)cc1	26%	·	·	·	·	·
CCCNC(=O)c1cccc(NC(=O)c2ccc(F)cc2)c1	15%	·	·	·	·	·
CCCCCCn1c(=O)c(-c2ccccc2)c(O)c2ccccc21	?	-22%	10	-13%	-6%	13%
CC(=O)Oc1ccc(Cn2c(C)c(C(=O)NCc3ccc4c(c3)OCCO4)sc2=O)cc1	21%	16µM*	19	-17%	-16%	?
CCOc1ccccc1NC(=O)c1ccc2[nH]c(C)c(C)c2c1	2%	26µM*	33	?	?	?
CCn1ncc(-c2nc3cc(S(=O)(=O)N4CCCC4)ccc3n2C)c1C	-4%	·	·	·	·	·
Cc1ccc(C)c(N2CCN(Cc3nnnn3C3CCCCC3)CC2)c1	?	?	-12	-3%	-3%	?
COc1cccc(-c2c(C(=O)N/N=C(\C)c3cccs3)nnn2-c2nonc2N)c1	5%	?	1	13%	2%	16µM*
Cc1ccc(-c2ccc(CN3C(CC(C)C)C(=O)N(Cc4cn(CCC5OCCCO5)nn4)CCS3(=O)=O)cc2)cc1 (stereo unspecified)	-15%	21µM*	-7	?	?	18µM*
COc1ccc(NC(=O)CCOc2ccccc2C)cc1S(=O)(=O)N1CCCCC1	0%	18µM*	-60*	-18%	-3%	29µM*
COCCN(C(=O)COC(=O)/C=C/c1ccc(Cl)c(Cl)c1)c1c(N)n(Cc2ccccc2)c(=O)[nH]c1=O	?	18µM*	-7	0%	-2%	16µM*
C[C@H]1[C@@H](NC(=O)Nc2ccc3c(c2)OCO3)CC[C@@]23CCCN2C(=O)CCC[C@@H]13	-9%	·	·	·	·	·
O=C(NCc1csc2c1CCCC2)C(c1cccnc1)N1CCOCC1 (stereo unspecified)	21%	·	·	·	·	·
CC1(C(=O)Nc2ccc3c(c2)OCCO3)CCN1C(=O)CC1CCCC1 (stereo unspecified)	11%	?	-4	6%	21%	?
Cc1cc(O)c(NC(=S)NC(=O)c2ccc(-c3ccc(Cl)cc3)o2)cc1C	?	21µM*	-20	?	?	?
O=C(O)c1ccc(/C=C/c2ccc3cccc(O)c3n2)cc1	-16%	18µM*	12	-10%	-24%	-11%
COc1cccc(C(C)(O)c2nc(-c3ccc(Cl)cc3)cs2)c1 (stereo unspecified)	?	?	11	?	?	?
CCOC(=O)[C@@H]1[C@H]2COc3cc(OC)ccc3[C@@H]2N2C(=O)N(c3ccc(OC)cc3)C(=O)[C@]12C	3%	-24%	-14	0%	19%	-5%
C/C(Cn1cnc([N+](=O)[O-])n1)=N\NC(=O)c1ccc(Br)cc1	-6%	-1%	-1	5%	1%	-8%
Clc1ccc2[nH]c3c(c2c1)CCc1cn[nH]c1-3	-17%	18µM*	-22	?	?	?
COc1cccc(Cn2cnc(-c3ccccc3OC)c2-c2ccco2)c1	?	18µM*	0	-30%	-16%	18µM*
SMILES	ALOX12 inh	TDP1 cell noCPT	IL1B secr inh	HT1080-NT tox	HT1080 IDH1KD tx	DT40 TDP1 CPT
CC1CCN(S(=O)(=O)c2ccc3c(ccn3CCC(=O)NCC3CCCO3)c2)CC1 (stereo unspecified)	-4%	·	·	·	·	·
Cc1cnc(-c2ccccc2)n1C1CCN(S(C)(=O)=O)CC1	57%	·	·	·	·	·
CN(C)c1ccc(C(=O)/C=C/c2ccc(Br)cc2)cc1	-4%	?	-23	0%	-3%	-19%
COc1ccc(OCCSc2nnc(CCNC(=O)c3ccc(OC)cc3)n2C)cc1	6%	-26%	-16	4%	-18%	?
O=C(Nc1ccncc1)c1cc2ccccc2cc1O	-18%	12µM*	-88*	?	?	?
Cn1c(C(=O)N2CCN(Cc3ccc4c(c3)OCO4)CC2)cc2c(=O)n(C)c3ccccc3c21	?	?	-27	-28%	-18%	?
Cc1ccc(Nc2nc(N)c3ccccc3n2)cc1Cl	?	?	-97*	-4%	0%	15µM*
O=C(c1cnn2c1NC(=C1CC1)C=C2C(F)F)N1CCc2ccccc21	·	11µM*	·	·	·	11µM*
O=S(=O)(CCN1CCN(c2ccccc2F)CC1)c1ccccc1	-3%	·	·	·	·	·
Cc1cc(NC(=O)CN(C)CC(=O)Nc2ccc(Cl)c(C(F)(F)F)c2)no1	3%	16µM*	-12	-28%	-8%	15µM*
Cc1cc(=O)c2cc(Cl)ccc2[nH]1	-1%	5.2µM*	12	6%	-3%	5.2µM*
Cc1ccc(Nc2nc(CSc3nnc(-c4ccccc4)n3C)cs2)cc1	13%	?	?	0%	-2%	21µM*
Cc1cc(=O)[nH]c2cc(O)ccc12	-13%	4%	23	9%	-6%	5%
Cc1cccc(C(=O)NNC(=O)C2CCCCC2)c1O	1%	23µM*	18	0%	-29%	?
Cc1ccc(C(=O)Nc2ccc(Nc3ccccc3)cc2)cc1Br	18%	4.1µM*	·	-15%	-26%	6.5µM*
O[C@H](COc1cc(F)cc(F)c1)CN1CCC(C(O)(c2ccccc2)c2ccccc2)CC1	0%	·	·	·	·	·
Nc1cc(=O)[nH]c(SCc2cccc(Br)c2)n1	-31%	·	·	·	·	·
COc1cccc(/C=C2\SC(=S)N(CCCC(=O)N3CCCC3)C2=O)c1	-40%	21µM*	-91*	-13%	-23%	?
CCN(CC)C(=O)c1ccc(-c2nnc(Nc3ccc(C(=O)N(C)C)cc3)c3ccccc23)cc1	16%	16µM*	?	-7%	-7%	?
Cc1n(-c2ccccc2)c2ccc(Cl)cc2[n+]1CCO	?	-10%	-10	-1%	2%	11%
O=C(C[n+]1cc(-c2ccc(Br)cc2)n2c1CCCCC2)c1ccccc1	6%	16µM*	-56*	3%	-19%	?
CCC(c1nnnn1C1CCCC1)N(Cc1cccs1)Cc1cc2cc(C)ccc2[nH]c1=O (stereo unspecified)	?	21µM*	-54*	6%	0%	18µM*
C#CCNC(=O)CC[C@H]1CNC(=O)[C@@H]2[C@@H](CCN2Cc2csnn2)N1C	62%[176 µM]	·	·	·	·	·
